Measured values published in PubChem BioAssay (NCATS).
“And” between values parts separate entries of the source, which are not always exact repeats. Equal entries are not always repeated. Results filed as inconclusive are left out. The source made the active and inactive calls. Unless noted, calls follow the shape of the dose curve; as a rule, active = well fitted curve in either direction with a large enough effect (not every such curve was filed as active); inconclusive = small, poorly fitted or top-dose-only effect, or another doubt; inactive = flat fitted curve, though single readings scatter.

How the values were obtained:
[1] = AP1 Signaling Pathway (AID 357); conditions: ME-180 AP-1-bla reporter, EGF-induced, beta-lactamase ratio, 5 h;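 also: ME-180 reporter cells stimulated with EGF at its EC50 level; % is scaled to controls: 0 for no effect and ±100 for the full control effect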
Procedure, shortened: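 Modulation of EGF-driven AP-1 transcription was assessed with a beta-lactamase reporter in ME-180 cells. Compound and EC50 EGF were co-incubated 5 hours at 37 °C before 2.5-hour CCF4 loading at room temperature and dual-emission reading.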

[2] = biological target: Cytochrome P450 1A2 (Homo sapiens) (UniProt P05177); assay: p450-cyp1a2 (AID 410; calls by dose curve; also: potency is read from the fitted curve at half-maximal effect;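 as to activity change, negative = inhibition: -100% = full effect of reference inhibitor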); conditions: recombinant CYP1A2, luciferin-ME demethylation, luminescence; series mostly up to 57 µM
Chain of Cytochrome P450 1A2 (Homo sapiens) (P05177 whole entry, looked up): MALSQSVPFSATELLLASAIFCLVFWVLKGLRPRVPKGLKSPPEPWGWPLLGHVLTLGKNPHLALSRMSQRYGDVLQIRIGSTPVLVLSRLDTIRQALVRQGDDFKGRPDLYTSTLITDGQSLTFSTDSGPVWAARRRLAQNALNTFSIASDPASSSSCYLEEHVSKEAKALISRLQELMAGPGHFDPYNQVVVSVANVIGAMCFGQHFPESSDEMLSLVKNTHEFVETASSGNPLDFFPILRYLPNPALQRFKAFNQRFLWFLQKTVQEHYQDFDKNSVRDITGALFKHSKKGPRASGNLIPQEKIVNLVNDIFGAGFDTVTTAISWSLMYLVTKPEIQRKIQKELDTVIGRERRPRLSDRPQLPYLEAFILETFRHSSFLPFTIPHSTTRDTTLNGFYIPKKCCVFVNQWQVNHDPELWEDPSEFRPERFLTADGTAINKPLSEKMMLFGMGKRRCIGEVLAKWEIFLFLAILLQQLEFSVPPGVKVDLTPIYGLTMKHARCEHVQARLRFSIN
Procedure, shortened: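 Read-out is luminescence from luciferin produced by CYP1A2 demethylation of Luciferin-ME (100uM, at Km). Detection reagent stopped the 60 min NADPH-dependent reaction; signals were normalized to 57 uM furafylline.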

[3] = NFAT Signaling Pathway (AID 444); conditions: Jurkat NFAT-bla M1, carbachol, beta-lactamase ratio, 5 h;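 also: carbachol stimulus at about its EC50 of 1 µM final; % is scaled to controls: 0 for no effect and ±100 for the full control effect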
Procedure, shortened: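 Jurkat cells carrying an NFAT-driven β-lactamase reporter and co-transfected muscarinic M1 receptor were treated with compound plus carbachol (1 uM final, an EC50 level) for 5 h at 37 °C. CCF4 loading followed for 1 h at RT; 460/530 nm ratio gave %activity.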

[4] = Stat Signaling Pathway (AID 446); conditions: ME-180 (cervical carcinoma) SIE beta-lactamase reporter, IL-6 stimulated, 5 h;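 also: ME-180 cervical cancer cells given 40 pM IL-6 alongside compound; SIE-controlled beta-lactamase reporter measured as 460/530 nm FRET emission ratio; % is scaled to controls: 0 for no effect and ±100 for the full control effect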
Procedure, shortened: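 Overnight-plated ME-180 cells bearing a STAT Inducible Element beta-lactamase reporter; 5 h co-exposure to compound and 40 pM IL-6; values normalized to 300 pM IL-6 and 125 nM JAK inhibitor controls.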

[5] = biological target: Glucocorticoid receptor (Homo sapiens) (UniProt P04150); assay: GR-GFP Redistribution (AID 450;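 active = compounds whose dose series gives a full or clear partial fitted curve of increased nuclear translocation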; also: potency is read from the fitted curve at half-maximal effect); conditions: U2OS GR-GFP nuclear translocation, laser cytometry, 2 h
Chain of Glucocorticoid receptor (Homo sapiens) (P04150 whole entry, looked up, the tested form may be a part): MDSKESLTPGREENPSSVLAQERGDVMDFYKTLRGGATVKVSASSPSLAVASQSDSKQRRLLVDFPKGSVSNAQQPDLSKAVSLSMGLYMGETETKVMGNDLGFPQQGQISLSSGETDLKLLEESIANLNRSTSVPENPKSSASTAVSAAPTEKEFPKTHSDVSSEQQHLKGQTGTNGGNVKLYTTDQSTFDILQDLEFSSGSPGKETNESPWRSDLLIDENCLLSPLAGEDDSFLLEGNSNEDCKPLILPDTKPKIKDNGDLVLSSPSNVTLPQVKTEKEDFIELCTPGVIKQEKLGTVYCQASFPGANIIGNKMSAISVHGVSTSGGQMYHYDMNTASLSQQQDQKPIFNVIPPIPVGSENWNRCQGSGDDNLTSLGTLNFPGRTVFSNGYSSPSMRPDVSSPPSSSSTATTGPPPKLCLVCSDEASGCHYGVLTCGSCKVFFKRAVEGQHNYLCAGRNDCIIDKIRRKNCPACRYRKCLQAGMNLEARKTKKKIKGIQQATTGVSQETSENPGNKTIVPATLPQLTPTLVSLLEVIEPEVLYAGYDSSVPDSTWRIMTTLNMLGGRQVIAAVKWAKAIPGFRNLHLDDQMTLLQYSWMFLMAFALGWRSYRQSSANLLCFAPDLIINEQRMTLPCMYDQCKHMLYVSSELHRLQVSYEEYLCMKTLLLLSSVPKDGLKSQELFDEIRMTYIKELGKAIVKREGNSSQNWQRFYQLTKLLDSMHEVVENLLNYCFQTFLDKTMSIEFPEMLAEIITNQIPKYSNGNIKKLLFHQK

[6] = biological target: Glucocorticoid receptor (Homo sapiens) (UniProt P04150); assay: GR-EFC Redistribution (AID 451; calls by dose curve; also: potency is read from the fitted curve at half-maximal effect); conditions: CHO-K1 GR-EFC translocation, beta-gal luminescence, 2 h
Procedure, shortened: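 CHO-K1 cells stably expressing nuclear-localized β-gal enzyme acceptor and GR fused C-terminally to the enzyme donor fragment; ligand-driven nuclear translocation restores β-gal by complementation. Compounds titrated up to 46 uM final, 2 h at 37 °C; luminescence read.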

[7] = biological target: Mitogen-activated protein kinase 10 (Mus musculus) (UniProt Q61831); assay: JNK3 AlphaScreen Assay (AID 530); conditions: JNK3 lysate, c-Jun phosphorylation; series mostly up to 57.1 µM;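 also: kinase came from lysate of stimulated human HepG2 cells; signal reports phosphorylation of biotinylated GST-cJun 1-79 at Ser73 with 10 µM ATP; % is scaled to controls: 0 for no effect and ±100 for the full control effect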
Procedure, shortened: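 Biotinylated GST-cJun(1-79) served as substrate for JNK3 in HepG2 lysates stimulated with IL-1beta and TNF-alpha. ATP was 10 uM final, pH 7.6. Ser73 phosphorylation was quantified by AlphaScreen (680 nm excitation).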

[8] = biological target: Lysosomal acid glucosylceramidase (Homo sapiens) (UniProt P04062); assay: Glucocerebrosidase-p2 (AID 348; in the data active = potency below about 10 µM; also: potency is read from the fitted curve at half-maximal effect); conditions: purified GBA, blue fluorogenic substrate, 40 min
Chain of Lysosomal acid glucosylceramidase (Homo sapiens) (P04062 whole entry, looked up): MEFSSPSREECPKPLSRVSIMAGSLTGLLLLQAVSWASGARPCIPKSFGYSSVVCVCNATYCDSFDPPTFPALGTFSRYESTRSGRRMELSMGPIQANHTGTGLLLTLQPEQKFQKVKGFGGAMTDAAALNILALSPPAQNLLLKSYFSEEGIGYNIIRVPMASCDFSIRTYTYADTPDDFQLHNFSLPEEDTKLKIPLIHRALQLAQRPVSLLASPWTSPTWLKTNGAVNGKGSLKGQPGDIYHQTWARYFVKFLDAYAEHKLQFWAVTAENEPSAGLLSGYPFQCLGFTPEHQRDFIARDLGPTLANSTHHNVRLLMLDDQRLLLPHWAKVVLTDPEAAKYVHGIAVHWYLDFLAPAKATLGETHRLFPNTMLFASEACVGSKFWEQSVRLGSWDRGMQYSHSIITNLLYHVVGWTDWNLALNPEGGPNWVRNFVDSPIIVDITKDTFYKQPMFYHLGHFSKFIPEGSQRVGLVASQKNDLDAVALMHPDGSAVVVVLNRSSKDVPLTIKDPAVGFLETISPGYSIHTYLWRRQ
Procedure, shortened: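 Normal human glucocerebrosidase (0.2 nM) with blue fluorogenic substrate (80 uM final) in citrate/phosphate pH 5.9 with 10mM sodium taurocholate, 0.01% tween-20; 40 min RT, NaOH/glycine stop; fluorescence Ex 365/Em 440; AC50 from a titration from 0.6 nM upwards.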

[9] = Cell Viability - BJ (AID 421; calls by dose curve;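 also: potency is read from the fitted curve at half-maximal effect; cells exposed to compound for 40 hours at 37 °C before readout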); conditions: BJ fibroblast viability, qHTS
Procedure, shortened: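 Quantitative HTS: ATP depletion in BJ cells after 40 hr compound exposure in complete culture medium, detected with CellTiter-Glo; AC50 from standard Hill fits.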

[10] = Cell Viability - Jurkat (AID 426;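 active = dose-dependent loss of cell ATP signal giving a full or clear fitted curve, ranked by lower potency value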;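 also: potency is read from the fitted curve at half-maximal effect; cells exposed to compound for 40 hours at 37 °C before ATP read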); conditions: qHTS
Procedure, shortened: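 Cytotoxicity was scored as loss of cellular ATP, measured by luciferase-based luminescence, in Jurkat clone E6-1 cells after 40 h compound treatment; tamoxifen and doxorubicin served as positive controls.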

[11] = Cell Viability - Hek293 (AID 427;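 active = compounds whose dose-response curve shows a full or clear partial loss of cell viability, called from curve shape rather than a numeric limit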;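 also: potency is read from the fitted curve at half-maximal effect; cells exposed to compound for 40 hours at 37 °C before reading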); conditions: qHTS
Procedure, shortened: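 AC50 values derive from Hill-modelled concentration-response of ATP-based luminescence, normalized between DMSO-only and 100 uM tamoxifen controls. Cells were exposed in complete culture medium for 40 hr at 37 °C before detection.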

[12] = Cell Viability - HepG2 (AID 433; calls by dose curve;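 also: potency is read from the fitted curve at half-maximal effect; potency for ATP loss meaning cytotoxicity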); conditions: qHTS
Procedure, shortened: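 Read-out is luciferase-based quantitation of cellular ATP as a measure of viable HepG2 cells after 40 h treatment at 37 °C. Signal decrease is scaled between DMSO-only and 100 uM tamoxifen controls, with AC50 fitted by the Hill equation.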

[13] = Cell Viability - MRC5 (AID 434; calls by dose curve;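 also: potency is read from the fitted curve at half-maximal effect; cells exposed to compound for 40 hours at 37 °C; potency reflects cytotoxicity seen as loss of intracellular ATP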); conditions: MRC5 lung fibroblast viability, qHTS
Procedure, shortened: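 Decrease in intracellular ATP, quantified by luciferase light output, reflects compound toxicity toward MRC5 cells exposed for 40 hr in complete culture medium. Concentration-response curves, scaled between DMSO and 100 uM tamoxifen, gave AC50 values.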

[14] = Cell Viability - SK-N-SH (AID 435; calls by dose curve;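 also: potency is read from the fitted curve at half-maximal effect; compound exposure lasted 40 h at 37 °C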); conditions: SK-N-SH neuroblastoma cell viability qHTS
Procedure, shortened: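 Luminescent ATP signal served as the viability read-out after 40 hours of compound treatment of human neuroblastoma SK-N-SH cells. Concentration-response data, scaled between DMSO and 100 uM tamoxifen, gave AC50 values by standard Hill modeling.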

[15] = Cell Viability - NIH 3T3 (AID 541; active = well fitted curve in the direction sought with a large enough effect; an effect the other way counts as inactive or inconclusive; also: potency is read from the fitted curve at half-maximal effect; nearly all actives have a fitted effect of over 25% in size); conditions: NIH 3T3 cell viability, qHTS; activity change, negative = cytotoxicity: at 92.2 µM (top of the series)
Procedure, shortened: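 In this cytotoxicity screen, acute toxicity is scored as an ATP drop measured by CellTiter-Glo in NIH 3T3 fibroblasts following a 40 hr, 37 °C incubation with compound.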

[16] = Cell Viability - HUV-EC-C (AID 542; active = well fitted curve in the direction sought with a large enough effect; an effect the other way counts as inactive or inconclusive; also: % is scaled to controls: 0 for no effect and ±100 for the full control effect; nearly all actives have a fitted effect of over 35% in size); conditions: HUV-EC-C endothelial cell viability, qHTS; series mostly up to 92.2 µM
Procedure, shortened: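 Concentration-dependent ATP loss in HUV-EC-C cells is the measure. Exposure lasts 40 hr at 37 °C; luminescence follows CellTiter-Glo addition, and Hill fits give AC50.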

[17] = Cell Viability - SH-SY5Y (AID 544; active = well fitted curve in the direction sought with a large enough effect; an effect the other way counts as inactive or inconclusive; also: potency is read from the fitted curve at half-maximal effect; nearly all actives have a fitted effect of over 55% in size); conditions: SH-SY5Y neuroblastoma cell viability; viability change, negative = cytotoxic: at 92.2 µM (top of the series)
Procedure, shortened: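 Quantitative HTS in SH-SY5Y neuroblastoma cells, 40 hr treatment at 37 °C, ATP content by luciferase luminescence; AC50 from Hill fits.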

[18] = Cell Viability - Renal Proximal Tubule (AID 545; active = well fitted curve in the direction sought with a large enough effect; an effect the other way counts as inactive or inconclusive;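 also: 0% = DMSO only and -100% = 100 µM tamoxifen; nearly all actives have a fitted effect of over 40% in size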); conditions: renal proximal tubule cells viability, primary cells of rat origin; activity change, negative = cytotoxicity: at 91.7 µM (top of the series)
Procedure, shortened: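 Luminescent ATP signal (CellTiter-Glo) served as the viability read-out after 40 hr compound exposure of freshly isolated rat proximal tubule cells at 37 °C. Concentration-dependent ATP loss was fitted with the Hill equation to give AC50.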

[19] = at 38 µM (top of the series) unless noted

N#C/C(=C\c1ccc(O)c(O)c1)C(=O)NCc1ccccc1
inactive: activity change, negative = inhibition ([1]; at 38 µM (top of the series)) -8.08% | activity change, negative = inhibition [3, 19] -14.7% | activity, negative = inhibition ([4]; at 38 µM (top of the series)) -18.4% | Potency [5] > 46 µM | Potency [6] > 46 µM | Potency [7]
active: Potency [2] 12.6 µM and 7.94 µM

NCCSSCCN
inactive: Potency [8] > 11.4 µM | activity change, negative = inhibition ([1]; at 7.69 µM (top of the series)) -2.06% | activity change, negative = inhibition ([1]; at 38 µM (top of the series)) -9.31% | Potency [2] | activity change, negative = inhibition ([3]; at 7.69 µM (top of the series)) 0.926% | activity change, negative = inhibition ([3]; at 38 µM (top of the series)) -3.66% | activity, negative = inhibition ([4]; at 7.69 µM (top of the series)) -10% | activity, negative = inhibition ([4]; at 38 µM (top of the series)) -21.5% | Potency [5] > 46 µM | Potency [7]

O=C1NC(O)=NC1(c1ccccc1)c1ccccc1
inactive: activity change, negative = inhibition ([1]; at 38 µM (top of the series)) 1.51% | Potency [2] | activity change, negative = inhibition [3, 19] -13.5% | activity, negative = inhibition ([4]; at 38 µM (top of the series)) -6.76% | Potency [5] > 46 µM

CC1(C)CCC=[N+]1[O-]
inactive: activity change, negative = inhibition ([1]; at 38 µM (top of the series)) -4.03% | Potency [2] | activity change, negative = inhibition [3, 19] -6.56% | activity, negative = inhibition ([4]; at 38 µM (top of the series)) 4.29% | Potency [5] > 46 µM | Potency [6] > 46 µM | Potency [7]

CN1CCc2cc(NC(=O)Nc3cccnc3)ccc21
inactive: activity change, negative = inhibition ([1]; at 38 µM (top of the series)) -1.43% | activity change, negative = inhibition [3, 19] 4.73% | activity, negative = inhibition ([4]; at 38 µM (top of the series)) 4.31% | Potency [5] > 46 µM | Potency [7]
active: Potency [2] 79.4 nM

Oc1ccccc1O
inactive: activity change, negative = inhibition ([1]; at 38 µM (top of the series)) -9.38% | Potency [2] | Potency [9] > 92 µM | Potency [12] > 92 µM | Potency [13] > 92 µM | Potency [14] > 92 µM | activity change, negative = inhibition [3, 19] 1.49% | Potency [5] > 46 µM | Potency [6] > 46 µM | Potency [7] | Potency [16] | activity change, negative = cytotoxicity [18] -24.1%
active: Potency [10] 3.17 µM | Potency [11] 30.1 µM | Potency [15] 1.26 µM | Potency [17] 10 µM

Clc1ccccc1-c1nc(-c2ccncc2)no1
inactive: Potency [8] > 11.4 µM | activity change, negative = inhibition ([1]; at 7.69 µM (top of the series)) -0.307% | activity change, negative = inhibition [3, 19] -8.15% [at 7.69 µM] | activity, negative = inhibition ([4]; at 7.69 µM (top of the series)) -6.11% | Potency [5] > 46 µM | activity change, negative = inhibition [7] 3.99% [at 11.4 µM]
active: Potency [2] 79.4 nM
